The record followed here is PubChem BioAssay AID1159554 (Broad Institute, 2015).

The whole screen tested about 94,000 compounds, of which about 2,100 (2.2%) were called active. No stated cut-off is given here; in the data, active means activity change below about -80%; inconclusive means no clear call, values can overlap the other calls; inactive means above that. What follows is part of a selection rich in actives, with near analogues and random picks from the rest.

The nature of the test: Dd2 malaria parasite growth inhibition – SYBR Green fluorescence, single dose replicates, primary screen (AID 1159554). The settings on record: P. falciparum Dd2 growth, 72 h, at 10 µM, active compounds read low.
Take `Cc1noc(C)c1S(=O)(=O)Nc1ccc2c(c1)C(=O)N([C@@H](C)CO)C[C@@H](C)[C@H](CN(C)C(=O)Nc1cccc3ccccc13)OCCCC[C@H](C)O2`: the activity change is -39% (inactive).

On to `CC(C)NC(=O)N(C)C[C@@H]1OCc2ccccc2-c2c(n(C)c3ccccc23)C(=O)N([C@@H](C)CO)C[C@H]1C`, for which the activity change is 16% (inactive).

On to `CC(C)NC(=O)Nc1ccc2c(c1)C(=O)N([C@@H](C)CO)C[C@@H](C)[C@H](CN(C)Cc1ccc(Cl)c(Cl)c1)OCCCC[C@H](C)O2`, for which the activity change is -77.6% (inactive).

For `COC(=O)C[C@H]1CC[C@@H]2[C@@H](COc3ccc(NC(=O)Nc4ccc(Cl)cc4)cc3C(=O)N2C)O1`, the activity change is 9.95% (inactive).

Regarding `C[C@@H]1CN([C@@H](C)CO)C(=O)Cc2cc(NC(=O)C3CCCCC3)ccc2O[C@@H]1CN(C)Cc1ccc(-c2ccccc2)cc1`, the activity change is -20.2% (inactive).

As to `OC[C@H]1[C@@H](c2ccc(/C=C/c3ccccc3)cc2)[C@H]2CN(Cc3cccnc3)CCCCN21`, the activity change was -61.1% (inactive).

For `COc1ccc(NC(=O)Nc2ccc3c(c2)C(=O)N([C@H](C)CO)C[C@@H](C)[C@H](CN(C)CC2CCCCC2)OCCCC[C@@H](C)O3)cc1`, the activity change was -85.2% (active).

As for `CCCNC(=O)N1C[C@H](C)[C@@H](OC)CN(C)C(=O)c2ccc(NC(=O)CC)cc2OC[C@@H]1C`, the activity change was 52.7% (inactive).

Take `CCCC(=O)Nc1ccc2c(c1)C(=O)N(C)C[C@H](OC)[C@H](C)CN(CCc1ccccc1)[C@H](C)CO2`: the activity change is -14.1% (inactive).

For `COCCNC(=O)C[C@@H]1C[C@@H]2c3cc(NS(=O)(=O)c4ccccc4)ccc3O[C@@H]2[C@H](CO)O1`, the activity change was 18.7% (inactive).

`Cc1noc(C)c1NC(=O)Nc1ccc2c(c1)CC(=O)N([C@H](C)CO)C[C@@H](C)[C@@H](CN(C)Cc1ccncc1)O2`: the activity change is 3.85% (inactive).

Turning to `O=C(Nc1ccccc1)N[C@@H]1CC[C@H](CCn2cc(-c3ccccc3F)nn2)O[C@@H]1CO`, the activity change is -68% (inactive).

`CCC(=O)N1[C@@H](CO)[C@@H](c2ccccc2)C12CN(C(=O)c1cnccn1)C2`: the activity change is -2.84% (inactive).

Take `CC(C)(C)[S@@](=O)N1Cc2cc(C(=O)N3CCCCC3)nc(-c3cccc(-c4cccc(C#N)c4)c3)c2[C@H]1CCO`: the activity change is -13.7% (inactive).

Turning to `C[C@H](CO)N1C[C@H](C)[C@@H](CN(C)Cc2ccc(C(=O)Nc3ccccc3N)cc2)Oc2c(NC(=O)c3ccc(-c4nccs4)cc3)cccc2C1=O`, the activity change is -90% (active).

As to `COc1ccc(CN(C)C[C@@H]2OCCCC[C@@H](C)Oc3ccc(NC(=O)Nc4ccc(OC)cc4)cc3C(=O)N([C@@H](C)CO)C[C@@H]2C)cc1`, the activity change is -76.5% (inactive).

For `COc1ccc2c3c([nH]c2c1)[C@@H](CO)N(C(=O)Cc1ccccc1)CC31CCN(C)CC1`, the activity change was -55.8% (inactive).

Regarding `O=C(C1CCC1)N1CC[C@@H]2[C@H]1c1cc(C#Cc3ccc(F)cc3)ccc1N[C@@H]2CO`, the activity change is -70.8% (inactive).

As for `CCC(=O)N(C)C[C@H]1Oc2cc(/C=C/c3ccccc3)ccc2S(=O)(=O)N([C@H](C)CO)C[C@H]1C`, the activity change was -20.8% (inactive).

On to `COc1ccc(NC(=O)Nc2ccc3c(c2)C(=O)N([C@H](C)CO)C[C@@H](C)[C@H](CN(C)Cc2ccc(Cl)c(Cl)c2)OCCCC[C@@H](C)O3)cc1`, for which the activity change is -83.8% (active).

For `C[C@@H]1CCCCO[C@H](CN(C)C(=O)Nc2cccc3ccccc23)[C@@H](C)CN([C@@H](C)CO)C(=O)c2cc(NC(=O)Nc3ccc(F)cc3)ccc2O1`, the activity change was -88.2% (active).

With `COc1ccc(NC(=O)Nc2ccc3c(c2)C(=O)N([C@@H](C)CO)C[C@H](C)[C@H](CN(C)S(=O)(=O)c2ccccc2)OCCCC[C@@H](C)O3)cc1`, the activity change is -87.4% (active).

Regarding `CCCN(C)C[C@@H]1OCCCC[C@@H](C)Oc2ccc(NC(=O)Nc3ccc(C(F)(F)F)cc3)cc2C(=O)N([C@H](C)CO)C[C@H]1C`, the activity change was -75.7% (inactive).

For `C[C@@H](NC(=O)C[C@H]1CC[C@H]2[C@@H](COC[C@@H](O)CN2C(=O)Nc2ccccc2)O1)c1ccccc1`, the activity change was 8.13% (inactive).

Turning to `COc1ccc2c3c(n(C)c2c1)[C@@H](CO)N(Cc1ccccc1)CC31CN(C(=O)C2CC2)C1`, the activity change is -20.3% (inactive).

As to `COc1ccc2c3c([nH]c2c1)[C@@H](CO)N(Cc1cc(F)ccc1F)CC31CN(C(=O)C2CCC2)C1`, the activity change was -89.2% (active).

In the case of `CN1c2ccc(C#Cc3ccccc3F)cc2[C@@H]2[C@@H](CCN2C(=O)Cc2cccnc2)[C@H]1CO`, the activity change was -26.2% (inactive).

Consider `COCC(=O)N1[C@H](CO)[C@@H](c2ccccc2)C12CN(Cc1cc(F)ccc1F)C2`, for which the activity change was -89% (active).

For the compound `COc1ccc(S(=O)(=O)N2CCCCN3[C@H](C2)[C@H](c2ccc(C#CCC(C)C)cc2)[C@@H]3CO)cc1`, the activity change was 2.68% (inactive).

In the case of `COc1ccc2c3c(n(C)c2c1)[C@H](CO)N(C(=O)C1CCCC1)CC31CCN(C(=O)c2ccncc2)CC1`, the activity change is -53.1% (inactive).
